Assay results published in PubChem BioAssay (NCI).
Compounds without any hit were thinned out: in the full panel of roughly 79,000, 15% have a hit. No stated cut-off is given here; in the data, active means growth inhibition above about 70%; inactive means the rest. Where a SMILES comes first, the peptide text is derived from it. The star is where a group is joined. Cbz = O=C(OCc1ccccc1)*

What was measured:
[1] = NCI Yeast Anticancer Drug Screen. Data for the rad50 strain (AID 155);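 further: 0% = growth of vehicle-only cultures of the same strain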; conditions: S. cerevisiae rad50 strain growth inhibition; at 50.0 µM; stronger effect = higher value
How it was run: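 A DNA repair-deficient yeast mutant serves as the test organism; compound-induced growth inhibition is calculated against vehicle-treated cells.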

[2] = NCI Yeast Anticancer Drug Screen. Data for the mec2-1 strain (AID 157); conditions: S. cerevisiae mec2-1 strain, at 50.0 µM, stronger effect = higher value
How it was run: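 Mutant yeast (mec2-1) grown with compound; growth inhibition relative to vehicle control reported.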

[3] = NCI Yeast Anticancer Drug Screen. Data for the sgs1 mgt1 strain (AID 161);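 further: 0% = growth of cultures given vehicle only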; conditions: S. cerevisiae sgs1 mgt1 strain, at 50.0 µM, stronger effect = higher value
How it was run: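 Compounds are added to genetically altered yeast, and growth is compared with cultures given vehicle alone to give percent inhibition.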

[4] = NCI Yeast Anticancer Drug Screen. Data for the cln2 rad14 strain (AID 165);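 further: 0% = growth equal to vehicle treated cultures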; conditions: S. cerevisiae cln2 rad14 strain, at 50.0 µM, stronger effect = higher value
How it was run: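 Readout is yeast growth inhibition versus vehicle-treated controls, using a strain with cln2 and rad14 alterations exposed to compound.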

[5] = NCI Yeast Anticancer Drug Screen. Data for the bub3 strain (AID 167); conditions: S. cerevisiae bub3 mutant strain, at 50.0 µM, stronger effect = higher value
How it was run: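 Inhibition values come from growth of compound-treated mutant yeast normalised to vehicle-treated controls.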

[6] = NCI Yeast Anticancer Drug Screen. Data for the mlh1 rad18 strain (AID 175); conditions: S. cerevisiae mlh1 rad18 strain growth inhibition; at 50.0 µM; stronger effect = higher value
How it was run: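 Genetically defined yeast (DNA repair-deficient) exposed to compounds; growth inhibition determined relative to vehicle.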

Measured: growth inhibition

CC(C)(CN1C(=O)C(Cl)=C(Cl)C1=O)CN1C(=O)C(Cl)=C(Cl)C1=O
inactive: [1] 1.7% | [2] -5.6% | [3] 6.3% | [4] -20.8% | [5] -5.8% | [6] 9.2%

O=C(NNCCO)C(O)C(O)C(O)C(O)CO (centres undefined)
inactive: [1] -31.4% | [2] 7.15% | [3] 2.95% | [4] 5.25% | [5] -4.7% | [6] 13.2%

O=C(O)C(c1ccc(-c2ccccc2)cc1)C1CCCCC1 (centres undefined)
inactive: [1] 47.9% | [2] 26.4% | [3] 50.2% | [4] 3.35% | [5] 45% | [6] 40.5%

c1ccc2c(c1)Cc1ccccc1-2
inactive: [1] 1.5% | [2] -17.2% | [3] -10.6% | [4] -19.5% | [5] -20.9% | [6] -19.1%

C[C@]1(CO)[C@H]2CC[C@@]34C=C[C@@](CO)(CC[C@H]3[C@]2(C)CC[C@H]1O)C4
inactive: [1] 5.45% | [2] 1.05% | [3] 39.6% | [4] 6.4% | [5] 11.7% | [6] -48.4%

O=P1(c2ccccc2)C(c2ccccc2)=CC=C1c1ccccc1
inactive: [1] 23.4% | [2] 9.8% | [3] 18.1% | [4] 6.6% | [5] 12.3% | [6] 31.2%

COC(=O)C(NC(=O)C(C)NC(=O)C1CCCN1C(=O)CNC(=O)C(CO)NC(=O)C(NC(=O)OCc1ccccc1)C(C)O)C(C)O (centres undefined) (Cbz-TSGPAT-OMe; configuration not given here)
inactive: [1] 3.3% | [2] -5.9% | [3] -4.7% | [4] -10.2% | [5] -7.8% | [6] 10.6%

CC1=C(C(=O)CC(=O)C(=O)Nc2cccc(Cl)c2C)Sc2ccccc2N1
inactive: [1] -18.8% | [2] -8.1% | [3] -31.4% | [4] 19.1% | [5] -13.6% | [6] -10.6%

O=C1NC=NC1c1ccccc1 (centres undefined)
inactive: [1] -2.25% | [2] -10.4% | [3] -9.9% | [4] -24.8% | [5] -3.65% | [6] -11.5%

O=C(Oc1ccc2c(c1)CCN2C(=O)c1cc2c(cc1[N+](=O)[O-])OCO2)c1ccc2c(c1)OCO2
inactive: [1] 17.4% | [2] 7.2% | [3] -2.3% | [4] 5.7% | [5] -4.8% | [6] 11.2%

COc1cc2cccnc2c2[nH]c(=O)c3c(c12)CCC3
inactive: [1] 13.9% | [2] 9.35% | [3] -6% | [4] -16.4% | [5] 7.2% | [6] 7.25%

c1ccc(-c2nc(-c3ccccc3SSc3ccccc3-c3nc(-c4ccccc4)nn3-c3ccccc3)n(-c3ccccc3)n2)cc1
inactive: [1] -14.5% | [2] -6.3% | [3] 0.8% | [4] 3.25% | [5] -8.8% | [6] 18.9%

Nc1nc(N)c(N=Nc2ccc(Cl)cc2Cl)c(=O)[nH]1
inactive: [1] 18.6% | [2] -2.6% | [3] -6.45% | [4] 15.6% | [5] 14.8% | [6] 2.75%

O=C1C(c2ccccc2)=C(O)c2cccc3cccc1c23
inactive: [1] -24.4% | [2] -33.5% | [3] -13% | [4] 13.4% | [5] -3.65% | [6] -57.6%

Cc1ccc(NC(=O)c2ccc(Cl)cc2)cc1
inactive: [1] -8.3% | [2] 1.2% | [3] 8.85% | [4] 3.3% | [5] 0% | [6] -3.55%

CCC1(c2ccc(N3C(=O)c4cc(OC)c(OC)cc4C3=O)cc2)CCC(=O)NC1=O (centres undefined)
inactive: [1] -6.25% | [2] 7.65% | [3] -7.25% | [4] -16.1% | [5] -16% | [6] -32.8%

O=C(CC(=O)Nc1ccccc1)N/N=C/c1cc(N=Nc2ccc(Br)cc2)ccc1O
inactive: [1] 16.4% | [2] 24.9% | [3] 53% | [4] 4.65% | [5] 0.2% | [6] 29%

COc1ccc(C(=O)/C=C/c2cccc3ccccc23)cc1
inactive: [1] 15.4% | [2] 25.7% | [3] 30.9% | [4] -3.85% | [5] 33% | [6] 16.6%

COc1ccc(OC)c(/C=C/c2cnnc3ccccc23)c1
inactive: [1] 12.6% | [2] 12.8% | [3] 19.2% | [4] -2.95% | [5] 6.75% | [6] 32%
